From PubChem BioAssay
This is a sample that favours compounds with a hit; in the whole collection about 21% have one here.
Cycloheximide cs: Cycloheximide Counterscreen for Small Molecule Inhibitors of Shiga Toxin; max response, %; cell reporter, cycloheximide protein synthesis inhibition counterscreen; AID 2314, 2010; hit rate 12% among 300,000; in the data active means max response mostly above about 13%, no sharp cut-off; inactive means mostly below about 14%; further: read at 38.3 µM for the half of the compounds with a filed dose; 0% is about no effect
Sm TGR inh: qHTS Assay for the Inhibitors of Schistosoma Mansoni Peroxiredoxins; purified TGR, DTNB reduction, TNB absorbance 405 nm; Potency, µM (doses to about 114 µM), inactives show at the top dose activity change, negative = inhibition, most hits filed as inhibitors; hit rate 3% among 360,000; AID 485364, 2010; further: potency means the concentration at half of the fitted maximal effect; on the % scale 0 is the no-effect control and ±100 the full control effect; nearly all actives have a fitted effect of over 60% in size
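TGR 20 nM + NADPH 100 uM (dispensed conc.), cpd preinc 15 min RT; start with NADPH (500 uM addition) then DTNB (15 mM addition). Kinetic TNB absorbance, 405 nm filter. Four-parameter Hill fit across titration.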
Pf growth 48h: Primary qHTS for delayed death inhibitors of the malarial parasite plastid, 48 hour incubation; P. falciparum luciferase growth in erythrocytes, 48 h; Potency, µM (highest dose often 28.7 µM), for inactives: top-dose activity change, negative = inhibition, usual class: inhibitors; hit rate 5.9% among 310,000; further: potency means the concentration at half of the fitted maximal effect; on the % scale 0 is the no-effect control and ±100 the full control effect
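Here the parasites carry a stable luciferase gene and grow inside erythrocytes in Albumax-based RPMI medium with compound for one erythrocytic cycle. Activity is scored as loss of luminescent signal.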
Pf growth 96h: Primary qHTS for delayed death inhibitors of the malarial parasite plastid, 96 hour incubation; P. falciparum luciferase reporter growth, 96 h; hit rate 6.9% among 320,000; Potency, µM (highest dose often 28.7 µM), inactives show at the top dose activity change, negative = inhibition, most hits filed as inhibitors; AID 504834, 2011; further: potency means the concentration at half of the fitted maximal effect; on the % scale 0 is the no-effect control and ±100 the full control effect
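Two parasite generations (96 h, 37 C, 5% CO2) of compound exposure in infected erythrocytes (0.05% parasitemia, 2% hematocrit). Luciferase-reporter P. falciparum; decreased luminescence indicates inhibited growth, aimed at apicoplast-acting delayed death.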
NS1 function inh: qHTS Assay for Inhibitors of Influenza NS1 Protein Function | Potency, µM (series often up to 46.1 µM), without a hit: at the highest dose activity, positive = more growth | hit rate 0.4% among 270,000 | AID 2326, 2010; calls by dose curve; further: potency means the concentration at half of the fitted maximal effect; actives are rising curves; nearly all actives have a fitted effect of over 50% in size
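A cell-based growth assay was used: compounds that relieve NS1-induced slow growth of budding yeast raise OD600. Assay medium was yeast nitrogen base with ammonium sulphate and -URA supplement, pH 6.0, with 2% galactose.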
Shiga inhibitor: A qHTS for Small Molecule Inhibitors of Shiga Toxin | inhibition, % at 38.7 µM | Vero cells, Shiga toxin protein synthesis inhibition reporter | AID 2315, 2010 | hit rate 9.2% among 290,000; in the data active means inhibition mostly above about 28%, no sharp cut-off; inactive means mostly below about 43%; further: 0% is about no effect
Active calls of the source: *; ? = inconclusive; / = not tested or not shown; ! = a repeat was not active; [ ] = another dose, or the depositor's remark. Unless noted, the call rests on the fitted dose curve; in most records, active means well fitted curve in the direction sought with a large enough effect; inconclusive means small, poorly fitted or top-dose-only effect, or another doubt; inactive means no such curve, though single readings can be large; an effect the other way counts as inactive or inconclusive.

SMILES	Cycloheximide cs	Sm TGR inh	Pf growth 48h	Pf growth 96h	NS1 function inh	Shiga inhibitor
Cc1ccc(-c2nnc(-c3cccnc3)o2)cc1	36*	-22%	128%	108%	-14%	81*
COc1cc(/C=C(\C#N)C(=O)Nc2cccc(C(=O)O)c2)ccc1OCc1ccc(F)cc1	25*	3%	-3%	26%	9%	61*
CCCn1cc(CN2CCC(n3nccc3NC(=O)C(OC)c3ccccc3)CC2)c(C)n1 (centres undefined)	2	-27%	-3%	-1%	2%	-6
NCc1nc(-c2ccc(Cl)cc2)no1	13	12%	15%	12%	10%	9
Cc1cccc(/C=N/Nc2ccc3ccccc3n2)c1	1	0%	5%	-62%	/	-3
N#CC[n+]1cc(-c2ccc(Cl)cc2)n2c1CCC2	-3	0%	?	-8%	10%	-10
CCOC(=O)c1ccc(NC(=O)CC2C(=O)N(c3ccc(F)cc3)C(=O)N2Cc2ccc(C)cc2)cc1 (centres undefined)	/	-15%	/	/	/	/
COc1ccc(NC(=O)c2c(-c3ccc(C)cc3)nnc3ccccc23)cc1OC	/	1%	/	/	/	/
COc1cc(OC)c2c(-c3ccccc3)cc(=O)oc2c1C(CC(=O)N1CCCC1)c1ccc(N(C)C)cc1 (centres undefined)	10	/	/	/	/	-10
Cn1c(-c2ccccc2)cnc1NCc1cc(Cl)ccc1O	17*	-20%	12µM*	-17%	-20%	18
O=c1c(-c2ccc(Cl)cc2)c[nH]n1-c1ccccc1	25*	26%	8.3µM*	13µM*	-5%	78*
Cc1cccc(NC(=O)[C@@H]2CCCN2C(=O)OC(C)(C)C)c1C	-1	-3%	16%	15%	3%	-4
CCOC(=O)[C@@H]1[C@H]2COc3ccc(Br)cc3[C@@H]2N2C(=O)N(c3ccc(F)cc3)C(=O)[C@]12C	2	11%	?	?	22%	-3
COc1ccc(S(=O)(=O)N2CCC(C(=O)Nc3cccc(C(C)=O)c3)CC2)cc1	1	-2%	12µM*	?	-12%	-3
Cc1cc(C)c2c(N)c(C(=O)N/N=C/c3ccccc3)sc2n1	59*	-3%	113%	75%	0%	121*
CC1(CCc2ccccc2)NC(=O)N(CC(=O)O)C1=O (centres undefined)	-4	3%	12%	60%	-2%	-7
O=C(c1cccc(Br)c1)N1CCCC1	1	3%	/	19%	-3%	-11
CCO[C@H]1O[C@@H]([C@H](COCc2ccccc2)OCc2ccccc2)[C@@H](OCc2ccccc2)[C@H]1O	/	/	6.4µM*	4.5µM*	/	/
CCCCn1c(CN2CCN(C(=O)c3ccco3)CC2)nc2c1c(=O)n(C)c(=O)n2C	-2	3%	?	13µM*	-40%	-4
COC(=O)C1=CN(Cc2ccccc2)C=C(C(=O)OC)C1c1ccc(O)c(OC)c1	-2	-14%	13µM*	240%	7%	/
CCN(CC)S(=O)(=O)c1ccc(/C=C/C(=O)Nc2ccc(Br)cc2F)cc1	1	-4%	12µM*	5.2µM*	6%	1
CC1CCc2c(C(=O)Nc3cccc(-c4nn[nH]n4)c3)csc2C1 (centres undefined)	19	4%	50%	3%	-5%	40
Cc1ccccc1NC(=O)COc1ccccc1C	16*	-6%	?	-2%	-18%	27
Cc1cccc(CSc2ncnc3ccccc23)c1	22*	-4%	16%	43%	/	62*
COc1ccc(-n2nc(C(=O)NCC(=O)NCC3COc4ccccc4O3)c3ccccc3c2=O)c(OC)c1 (centres undefined)	-1	13%	-26%	-22%	9%	-9
SMILES	Cycloheximide cs	Sm TGR inh	Pf growth 48h	Pf growth 96h	NS1 function inh	Shiga inhibitor
CCOC(=O)c1ccccc1NC(=O)CN(c1cc(C(F)(F)F)ccc1Cl)S(C)(=O)=O	/	16%	/	/	/	/
S=C(NNc1ccnc2cc(Cl)ccc12)Nc1ccccc1Cl	23*	-10%	?	0%	?	52
O=C1NCCN1CCNS(=O)(=O)c1ccc(F)c(Cl)c1	-2	0%	10%	35%	2%	-4
COC(=O)C(CCSC)NC(=O)Cn1ncc2c(=O)oc3ccc(C)cc3c21 (centres undefined)	-2	-11%	24%	15µM*	-11%	-2
N[C@H]1[C@@H](C(=O)O)[C@H]2C=C[C@H]1C2	/	/	/	/	-12%	/
O=C(CSc1ccc(-c2ccncc2)nn1)c1ccc(Cl)cc1	-1	3%	-19%	14%	/	-10
COc1cc2cc(CN(Cc3nnnn3C3CCCC3)C3CCCC3)c(=O)[nH]c2cc1OC	-3	-14%	6%	-32%	-14%	-4
CCCOc1ccccc1/C=C(\C#N)C(=O)Nc1cccc(C)n1	14*	13%	-7%	?	-8%	29*
Cc1ccccc1Cc1ccc(Cl)nn1	0	-2%	10µM*	-10%	/	-2
CCCN(CCC)C(=O)c1ccc2c(c1)N(CC)C(=O)c1ccccc1S2(=O)=O	-5	-11%	2%[0.00184 µM]	-17%	-6%	-8
CC1CCN(C(=O)c2cc(-c3ccc(Br)cc3)on2)CC1	/	0%	/	/	/	/
COc1ccc(N2CCN(C(=O)C3CCCN(c4ncnc5c4nc4n5CCCCC4)C3)CC2)cc1 (centres undefined)	-4	2%	12µM*	4%	-28%	-6
CCOc1ccccc1NC(=O)CCNC(=O)c1ccco1	2	2%	16%	17%	-10%	12
Cc1ccc(/C=C2\C(=O)NC(=S)N(c3ccc(F)cc3)C2=O)o1	1	1.6µM*	14%	?	8%	11
COCCCn1c(=O)c2sccc2n2c(CCCC(=O)Nc3ccc(F)c(F)c3)nnc12	/	-6%	/	/	/	/
CCOC(=O)c1cnc2ccc(C)cc2c1Nc1ccc(N2CCOCC2)cc1	6	-1%	?	10µM*	-26%	-7
CCSc1nc2c([nH]c3ccccc32)c(=O)n1-c1ccc(F)cc1	/	5%	/	/	/	/
O=C1CN(C(=S)NC(=O)c2ccccc2[N+](=O)[O-])CCN1	-1	0%	6%	7.4µM*	4%	-7
O=C(COC(=O)c1cnccn1)N=c1sccn1Cc1ccccc1Cl	/	1%	7%	0%	/	/
